The target of assay [1] is Thyrotropin receptor (Homo sapiens) (UniProt P16473). Put plainly: qHTS assay to identify small molecule agonists of the thyroid stimulating hormone receptor (TSHR) signaling pathway (AID 1224843; calls by dose curve; also: nearly all actives have a fitted effect of over 45% in size; also: potency is read from the fitted curve at half-maximal effect). The method, boiled down:
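TSHR-HEK293 cells in agonist mode, 30 min room-temperature step, then cAMP measured by competitive HTRF (cAMP-d2 with anti-cAMP cryptate) after 1 h at room temperature. Tested at 15 concentrations in triplicate.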

The nature of assay [2]: qHTS assay to identify small molecule agonists of the hypoxia (HIF-1) signaling pathway - cell viability counter screen (AID 1224844; calls by dose curve; also: nearly all actives have a fitted effect of over 50% in size). Put shortly: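 Luminescent ATP content (CellTiter-Glo, 30 min, room temperature) served as the viability measure in HRE-bla ME-180 cells exposed to compounds for 17 hrs in low-serum medium (0.5% dialyzed FBS).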
In general terms: qHTS replaces the single test concentration by a dilution series.

Assay [3] in a line: qHTS assay to identify small molecule agonists of H2AX (AID 1224845; active = well fitted activation curve with a large enough effect in the signal ratio in the repeat runs, not every such curve was filed as active; the % refers to the signal ratio; also: potency is read from the fitted curve at half-maximal effect). The method, boiled down: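 Wild-type CHO-K1 cells, plated overnight, exposed 3hr at 37C to 15 concentrations (0.76% DMSO final). Lysed, then HTRF anti-pH2AX (S139) cryptate and anti-H2AX-d2 antibodies, 24 hr room temperature; 665/620 nm emission read.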
A short description of assay [4]: qHTS assay to identify small molecule agonists of H2AX - cell viability counter screen (AID 1224847; calls by dose curve; also: top concentration of the series differs between compounds; nearly all actives have a fitted effect of over 30% in size). The method, boiled down:
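CHO-K1 wt, 1000 cells/well, o/n 37C; cpds 15 conc, 3 h 37C, 0.76% DMSO; CellTiter-Glo, 30 min RT, luminescence.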

Assay [5] can be described thus: qHTS RealTime-Glo MT Cell Viability Assay in HepG2 cells - 24 hour (AID 1224867). Also: nearly all actives have a fitted effect of over 50% in size. Put shortly:
(§1)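 HepG2 cells (600/well) were dispensed with RealTime-Glo reagents, incubated 5 h at 37 °C, then treated with compounds in DMSO for up to 40 h. Nonlytic NanoLuc luminescence reflecting viable cells was read at each stated time point.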

Assay [6] in a line: qHTS RealTime-Glo MT Cell Viability Assay in HEK293 cells - 32 hour (AID 1224868). Also: nearly all actives have a fitted effect of over 50% in size. Also: potency is read from the fitted curve at half-maximal effect. Put shortly: (§2)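 HEK293 cells seeded with NanoLuc/prosubstrate reagent, rested 5 h at 37 C, then dosed and kept at 37 C up to 40 h. Nonlytic real-time luminescence from viable cells read at 0, 8, 16, 24, 32 and 40 h.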
A short description of assay [7]: A CellTox Green Cytotoxicity Assay to monitor cytotoxicity in HEK293 cells - 0 hour (AID 1224869). Also: nearly all actives have a fitted effect of over 50% in size. The method, boiled down: (§3)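 Each value comes from one timepoint of a single continuous run in which HEK293 cells with CellTox Green were exposed to compound for up to 40 h at 37 C, dye fluorescence rising with cell death.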
A short description of assay [8]: qHTS RealTime-Glo MT Cell Viability Assay in HepG2 cells - 40 hour (AID 1224870). Also: nearly all actives have a fitted effect of over 50% in size. The method, boiled down:
(§4)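 HepG2 cells (600/well) mixed with RealTime-Glo MT reagent, settled 5 h at 37 C/5% CO2 before compound addition. Nonlytic NanoLuc luminescence from viable-cell prosubstrate reduction read repeatedly during 40 h treatment at 37 C.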

The nature of assay [9]: A CellTox Green Cytotoxicity Assay to monitor cytotoxicity in HEK293 cells - 40 hour (AID 1224871). Also: nearly all actives have a fitted effect of over 45% in size. Also: potency is read from the fitted curve at half-maximal effect. Put shortly: as §3
A short description of assay [10]: qHTS RealTime-Glo MT Cell Viability Assay in HEK293 cells - 16 hour (AID 1224872). Also: nearly all actives have a fitted effect of over 50% in size. Also: potency is read from the fitted curve at half-maximal effect. Put shortly:
as §2

Assay [11] is described as follows: qHTS RealTime-Glo MT Cell Viability Assay in HepG2 cells - 8 hour (AID 1224873). Also: nearly all actives have a fitted effect of over 55% in size. Put shortly: as §4
Assay [12] can be described thus: qHTS RealTime-Glo MT Cell Viability Assay in HEK293 cells - 40 hour (AID 1224874). Also: nearly all actives have a fitted effect of over 50% in size. Also: potency is read from the fitted curve at half-maximal effect. As to conditions: RealTime-Glo luminescence; max response: stronger effect = lower value. The method, boiled down: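 qHTS format; HEK293 cells with NanoLuc/prosubstrate reagent, 37 C/5% CO2 for 5 h pre-dosing; compounds 23 nL in DMSO; luminescence at each time point reflects viable cells.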

The nature of assay [13]: A CellTox Green Cytotoxicity Assay to monitor cytotoxicity in HEK293 cells - 24 hour (AID 1224875). Also: nearly all actives have a fitted effect of over 45% in size. The method, boiled down: as §3
The nature of assay [14]: A CellTox Green Cytotoxicity Assay to monitor cytotoxicity in HepG2 cells - 16 hour (AID 1224876). Also: nearly all actives have a fitted effect of over 45% in size. The method, boiled down:
(§5)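 Continuous culture of HepG2 cells with a membrane-impermeant DNA dye; rising fluorescence marks dead cells. Compound exposure lasted up to 40 h at 37 C, with reads every 8 h from 0 h.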

A short description of assay [15]: qHTS RealTime-Glo MT Cell Viability Assay in HepG2 cells - 32 hour (AID 1224877). Also: nearly all actives have a fitted effect of over 55% in size. The method, boiled down: as §1
Assay [16] can be described thus: A CellTox Green Cytotoxicity Assay to monitor cytotoxicity in HepG2 cells - 24 hour (AID 1224878). Also: nearly all actives have a fitted effect of over 45% in size. Put shortly: as §5
Assay [17] in a line: A CellTox Green Cytotoxicity Assay to monitor cytotoxicity in HepG2 cells - 40 hour (AID 1224879). Also: nearly all actives have a fitted effect of over 40% in size. Also: potency is read from the fitted curve at half-maximal effect. Put shortly:
as §5

Assay [18] in a line: qHTS assay to identify small molecule agonists of the hypoxia (HIF-1) signaling pathway (AID 1224846; active = well fitted activation curve with a large enough effect in the signal ratio in the repeat runs, not every such curve was filed as active; the % refers to the signal ratio). Put shortly:
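Measured by blue/green FRET after loading CCF4-AM: beta-lactamase expressed from a hypoxia response element in ME-180 cells. Test agents were delivered in DMSO and left 17 hrs; cells had been plated 5 hrs earlier in low-serum (0.5% dialyzed FBS) medium.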

Assay [19] can be described thus: qHTS assay to identify small molecule antagonists of the estrogen related receptor (ERR) signaling pathway from Tox21 library (AID 1224848). Also: nearly all actives have a fitted effect of over 50% in size. The method, boiled down:
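ERR reporter cell line (from NTP) seeded 2,000 cells/well, rested 6 h at 37 C/5% CO2, then pin-dosed with compounds in DMSO. After 18 h at 37 C, ONE-Glo added; luminescence read after 30 min at room temperature.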

The nature of assay [20]: qHTS assay to identify small molecule agonists of the estrogen related receptor (ERR) signaling pathway from Tox21 library (AID 1224849; calls by dose curve; also: nearly all actives have a fitted effect of over 15% in size). As to conditions: ERR reporter cell line, ONE-Glo luciferase, 18 h. The method, boiled down: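 We plated ERR reporter cells, waited 6 h, added compounds in DMSO by pin tool and incubated them 18 h at 37 C. ONE-Glo was then added and luminescence read after 30 min.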

Several values for one entry are separate records, joined by “and”; a condition that tells them apart may be missing. Equal entries are not always repeated. Records with an inconclusive call do not appear. More than one record can exist for a structure, and the calls need not agree. Activity calls are given as the source filed them. Unless noted, calls follow the shape of the dose curve; as a rule, active = well fitted curve in the direction sought with a large enough effect in the repeat runs; inconclusive = weak or mixed curves; inactive = no such curve, though single readings can be large; an effect the other way counts as inactive or inconclusive.
% is scaled to controls: 0 for no effect and ±100 for the full control effect.

Thyrotropin receptor (Homo sapiens), sequence (P16473 whole entry, looked up): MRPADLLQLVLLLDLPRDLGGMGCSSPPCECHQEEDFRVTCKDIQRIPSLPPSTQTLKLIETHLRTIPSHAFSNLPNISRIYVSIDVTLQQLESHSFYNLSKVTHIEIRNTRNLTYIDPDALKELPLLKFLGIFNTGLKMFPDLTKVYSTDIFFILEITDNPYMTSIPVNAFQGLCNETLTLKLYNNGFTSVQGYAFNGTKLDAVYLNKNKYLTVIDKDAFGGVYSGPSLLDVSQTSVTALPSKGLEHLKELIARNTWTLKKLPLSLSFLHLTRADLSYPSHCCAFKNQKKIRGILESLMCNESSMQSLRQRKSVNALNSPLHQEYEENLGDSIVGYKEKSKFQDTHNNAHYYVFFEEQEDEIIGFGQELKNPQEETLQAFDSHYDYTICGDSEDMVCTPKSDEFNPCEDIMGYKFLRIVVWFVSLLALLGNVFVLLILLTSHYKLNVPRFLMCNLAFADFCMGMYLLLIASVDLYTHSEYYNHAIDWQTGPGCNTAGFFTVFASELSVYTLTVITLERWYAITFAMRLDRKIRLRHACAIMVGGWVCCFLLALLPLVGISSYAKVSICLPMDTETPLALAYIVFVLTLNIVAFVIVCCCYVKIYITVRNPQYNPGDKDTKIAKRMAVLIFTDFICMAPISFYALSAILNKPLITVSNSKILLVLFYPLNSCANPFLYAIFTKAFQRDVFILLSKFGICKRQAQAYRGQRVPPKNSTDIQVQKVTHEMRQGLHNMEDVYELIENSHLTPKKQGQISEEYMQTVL

With `Cn1cnc2c1c(=O)[nH]c(=O)n2C`, the Potency entry in assay [1], in assay [2], in assay [3], in assay [4], in [6] and in assay [7] was “inactive” each time. Also, the Potency result in [9], in assay [10], in assay [13], in assay [14], in assay [16] and in [17] was “inactive” in each case. Further, the outcome in [5], in [8], in assay [11] and in assay [15] was inactive. Also, in [12], the max response is 8.97% (inactive) and 7.21% (inactive).

For `CCCCOC(=O)CCCCCCCCC(=O)OCCCC`, the Potency entry in assay [1], in assay [2], in assay [3], in assay [6], in assay [7] and in assay [9] was “inactive” each time. The Potency entry in assay [10], in assay [13], in [14] and in assay [17] was “inactive” in each case. Besides, the outcome in assay [18], in assay [5], in assay [8], in [11] and in [15] was inactive. Further, the max response in [12] was 14.7% (inactive) and 5.35% (inactive).

As for `CC(O)COc1ccccc1` (centres undefined), the Potency entry in assay [1], in assay [2], in [3], in [6], in [7] and in assay [9] was “inactive” in each case. Also, the Potency result in assay [10], in assay [13], in assay [14] and in [17] was “inactive” in each case. Besides, the call in assay [18], in [5], in assay [8], in assay [11] and in assay [15] was inactive. Moreover, the max response in assay [12] was 1.14% (inactive) and -0.457% (inactive) and -1.74% (inactive).

On to `OC[C@@H](O)[C@@H](O)[C@H](O)[C@H](O)CO`, for which the Potency result in [1], in assay [2], in assay [3], in assay [19], in assay [6] and in assay [7] was “inactive” in each case. In addition, the Potency result in assay [9], in assay [10], in assay [13], in [14], in [16] and in [17] was “inactive” throughout. For the same molecule, the molecule was called inactive in assay [18], in [5], in assay [8], in assay [11] and in assay [15]. Besides, the activity change, positive = activation in assay [20] (at 42.5 µM (top of the series)) was 2.34% (inactive); in assay [20] (at 92.4 µM (top of the series)), 1.3% (inactive) and 3.91% (inactive). In addition, the max response in assay [12] was 5.62% (inactive) and 0.187% (inactive) and 10.1% (inactive).

On to `N[C@@H](Cc1c[nH]c2ccc(O)cc12)C(=O)O`, for which the Potency entry in assay [1], in [2], in assay [3], in assay [6], in assay [7] and in assay [9] was “inactive” throughout. Moreover, the Potency result in [10], in assay [13], in assay [14], in assay [16] and in [17] was “inactive” each time. In addition, the molecule was called inactive in assay [18], in [5], in [8], in assay [11] and in assay [15]. In assay [12], the max response is 3.87% (inactive) and 1.98% (inactive).

As to `COc1ccc(O)cc1`, the Potency entry in assay [1], in assay [2], in [6], in assay [7], in assay [9] and in [10] was “inactive” throughout. Besides, the Potency result in [13] and in [17] was “inactive” throughout. In addition, the Potency in assay [3] was 86.5 µM (active) and 89.8 µM (active) and 49.2 µM (active). For the same molecule, the result in assay [18], in assay [5], in assay [8], in [11] and in [15] was inactive. For the same molecule, in [12], the max response was -25.5% (inactive) and -26.5% (inactive) and -24.7% (inactive).

Consider `CCCCCCCCCCCCCC(=O)OC(C)C`, for which the Potency result in assay [1], in assay [2], in assay [3], in [7], in assay [9] and in assay [13] was “inactive” in each case. The Potency result in [16] and in [17] was “inactive” in each case. Further, the molecule was called inactive in assay [18], in assay [5], in [8], in assay [11] and in assay [15]. Also, the Potency result in [6] is “inactive and 2.45 µM (active)”; in assay [10], “inactive and 4.36 µM (active)”; in assay [12] it was 2.75 µM (active). In addition, in [12], the max response is 1.2% (inactive) and -0.28% (inactive).

Regarding `C#C[C@]1(O)CC[C@H]2[C@@H]3CCc4cc(O)ccc4[C@H]3CC[C@@]21C`, the Potency in [1] is 13.6 µM (active) and 21.7 µM (active) and 8.41 µM (active); in [6] it was 8.65 µM (active) and 19.5 µM (active); in assay [9] it was 12.2 µM (active) and inactive; in assay [12] it was 6.87 µM (active) and 21.9 µM (active); in assay [17], 17.3 µM (active) and 19.5 µM (active). Moreover, the Potency result in assay [2], in assay [3], in assay [7], in [10] and in assay [13] was “inactive” each time. In addition, the result in assay [18], in assay [5], in assay [8], in [11] and in assay [15] was inactive.

On to `c1ccc2[nH]c(-c3cscn3)nc2c1`, for which the Potency result in [1], in assay [2], in [3], in assay [4], in [6] and in assay [7] was “inactive” each time. The Potency result in assay [9], in [13], in assay [14] and in [17] was “inactive” throughout. For the same molecule, the call in [18], in assay [5], in assay [8], in assay [11] and in [15] was inactive. Also, the max response in assay [12] was -21.8% (inactive).

`Cc1c(N(C)CS(=O)(=O)O)c(=O)n(-c2ccccc2)n1C`: the Potency entry in assay [1], in [2], in assay [3], in assay [6], in assay [7] and in [9] was “inactive” throughout. Besides, the Potency result in assay [10], in [13], in assay [14], in assay [16] and in assay [17] was “inactive” throughout. Further, the outcome in [18], in assay [5], in assay [8], in [11] and in assay [15] was inactive. In addition, the max response in assay [12] was -0.4% (inactive) and 7.69% (inactive).

As to `CC(C)(C)NCC(O)c1ccc(O)c(CO)c1` (centres undefined), the Potency in [1] was 60.7 nM (active) and 37.6 nM (active). Further, the Potency result in assay [2], in assay [3], in [6], in [7], in assay [9] and in assay [10] was “inactive” throughout. Besides, the Potency entry in [13], in assay [14] and in [17] was “inactive” in each case. Besides, the result in assay [18], in [5], in [8], in [11] and in assay [15] was inactive. For the same molecule, the max response in assay [12] was 9.56% (inactive) and 4.37% (inactive).

Take `C[C@]12C[C@H](O)[C@H]3[C@@H](CCC4=CC(=O)CC[C@@]43C)[C@@H]1CC[C@@H]2C(=O)CO`: the Potency in assay [1] is 12.2 µM (active) and inactive. Moreover, the Potency result in [2], in assay [3], in assay [6], in [7], in [9] and in assay [10] was “inactive” each time. Besides, the Potency entry in [13], in assay [14], in assay [16] and in assay [17] was “inactive” each time. In addition, the molecule was called inactive in assay [18], in assay [5], in assay [8], in assay [11] and in assay [15]. The max response in [12] was -9.57% (inactive).
